According to PubChem BioAssay (NCI):
Compounds without any hit were thinned out: in the full panel of roughly 83,000, 20% have a hit.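 The test compound was applied at a single concentration to cells in 96-well plates for 48 hours, and percent growth was recorded.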 A number with no mark means an inactive call. Active and inactive are the calls of the source. How the source made its calls: active means growth percent below 10; inactive means the rest.

Assays:
Assay in all cases: NCI-60 one-dose screen, 48 h (100 = growth as untreated, 0 = no growth, -100 = all killed)
Settings in all cases: 10 µM unless noted
NCI-H23 lung = tested on: NCI-H23 lung
NCI-H226 lung = tested on: NCI-H226 lung
NCI-H322M lung = tested on: NCI-H322M lung
HOP-62 NSCLC = tested on: HOP-62 NSCLC
NCI-H460 lung = tested on: NCI-H460 lung
HOP-92 NSCLC = tested on: HOP-92 NSCLC
NCI-H522 lung = tested on: NCI-H522 lung
A549/ATCC NSCLC = tested on: A549/ATCC NSCLC
786-0 renal = tested on: 786-0 renal
COLO 205 colon = tested on: COLO 205 colon
DU-145 prostate = tested on: DU-145 prostate
K-562 leukemia = tested on: K-562 leukemia
MALME-3M melanoma = tested on: MALME-3M melanoma
MDA-MB-231 breast = tested on: MDA-MB-231 breast
RXF 393 renal = tested on: RXF 393 renal
SF-268 CNS = tested on: SF-268 CNS
SF-295 CNS = tested on: SF-295 CNS
SF-539 CNS = tested on: SF-539 CNS
UACC-257 melanoma = tested on: UACC-257 melanoma
M14 melanoma = tested on: M14 melanoma

| SMILES | growth (NCI-H23 lung) | growth (NCI-H226 lung) | growth (NCI-H322M lung) | growth (HOP-62 NSCLC) | growth (NCI-H460 lung) | growth (HOP-92 NSCLC) | growth (NCI-H522 lung) | growth (A549/ATCC NSCLC) | growth (786-0 renal) | growth (COLO 205 colon) | growth (DU-145 prostate) | growth (K-562 leukemia) | growth (MALME-3M melanoma) | growth (MDA-MB-231 breast) | growth (RXF 393 renal) | growth (SF-268 CNS) | growth (SF-295 CNS) | growth (SF-539 CNS) | growth (UACC-257 melanoma) | growth (M14 melanoma) |
| --- | --- | --- | --- | --- | --- | --- | --- | --- | --- | --- | --- | --- | --- | --- | --- | --- | --- | --- | --- | --- |
| O=C1Nc2cc(-c3ccc(NS(=O)(=O)c4ccc(C(F)(F)F)cc4)cc3)ccc2/C1=C/c1ccc[nH]1 | 11% | 49.7% | 44% | 43.5% | 5.56% (active) | 42.8% | -18.4% (active) | 18.7% | 40.8% | 23.9% | 40.6% | 11.4% | 63.3% | 66.7% | 25% | 55.5% | 17.6% | 42.4% | 26.3% | 55.3% |
| O=C(O)CC1S/C(=N/N=C/c2nc3ccccc3s2)NC1=O (stereo not given) | 96.2% | 101% | 106% | 108% | 94.7% | 136% | 104% | 96% | 80.9% | 135% | 95.8% | 94.1% | 107% | 102% | 134% | 85.5% | 104% | 98.1% | 105% | 90.4% |
| O=C(CSc1nnc(-c2ccc(-c3nc4ccccc4[nH]3)cc2)o1)Nc1ccccc1 | 63.1% | 76.1% | 84.4% | 63.2% | 12% | 54.1% | 78% | 51.8% | 22% | 118% | 4.85% (active) | 33.1% | 93.3% | -14.5% (active) | -1.42% (active) | 45.7% | 94.2% | 46.7% | 103% | 60.3% |
| CC(C)CN1C(=O)/C(=C\C(=O)c2cc3ccccc3oc2=O)c2ccccc21 | 90.5% | 83.5% | 96.7% | 97.9% | 103% | 104% | 31.5% | 109% | 105% | 26.8% | 98.3% | 1.97% (active) | 59% | 87.5% | 85.4% | 106% | 105% | 102% | 106% | 85% |
| COC(=O)c1cc(C(=O)C(C)(C)C)n2c3ccccc3c3ccccc3c12 | 92.4% | 100% | 102% | 132% | 106% | 63.2% | 103% | 115% | 93% | 112% | 97.4% | 77.1% | 109% | 79.4% | 91.3% | 103% | 93.5% | 96.7% | 117% | 96.7% |
| Cc1ccc2c(c1)nc(-c1ccccc1)n2CC(=O)N=Nc1c(O)[nH]c2ccc(Cl)cc12 | -66% (active) | -53.5% (active) | -53.8% (active) | -79.7% (active) | -68.9% (active) | -74.2% (active) | -75% (active) | -18.7% (active) | -92% (active) | -87.6% (active) | -38% (active) | -3.37% (active) | -28.6% (active) | -80.5% (active) | -88.4% (active) | 2.28% (active) | -62.4% (active) | -90.3% (active) | -28.2% (active) | -28.4% (active) |
| COc1cc(C2CC(c3ccc(S(=O)(=O)NCCNc4nc(N(C)C)nc(N5CCOCC5)n4)cc3)=Nc3c(N)nc(N)nc3N2)cc(OC)c1OC (stereo not given) | 97.4% | 85.1% | 79.8% | 90.8% | 104% | 92.7% | 90.1% | 98.3% | 94.3% | 116% | 109% | 92.5% | 92.6% | 80.8% | 85.7% | 89.6% | 94.4% | 96.8% | 99.8% | 101% |
